# Experiments:
# Assay in all cases: DAPPL (digital affinity profiling via proximity ligation, sequencing); 10 mM Tris-HCl pH 7.5, 50 mM NaCl, 1 mM DTT, 4% glycerol, room temperature, 30 min; GST-TFs on glutathione beads, 16-mer random dsDNA library, 0.1% formaldehyde crosslink after washing; high values mean tight binding
# [1] = target: T1, FEV (Homo sapiens, UniProt Q99581 1-238); details: protein: recombinant; tags: N-terminal GST; dsDNA, one strand shown
# T1 sequence: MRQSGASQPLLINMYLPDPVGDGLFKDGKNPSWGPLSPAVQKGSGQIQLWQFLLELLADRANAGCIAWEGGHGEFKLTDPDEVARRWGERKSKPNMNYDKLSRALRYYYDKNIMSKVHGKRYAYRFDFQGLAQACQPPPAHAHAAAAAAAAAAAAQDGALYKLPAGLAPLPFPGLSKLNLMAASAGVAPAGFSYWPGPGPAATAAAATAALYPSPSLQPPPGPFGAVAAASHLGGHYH
# How it was run: (§1)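 Binding signal is defined as a hexamer's read frequency for one factor over its frequency for the tag-only sample. To obtain reads, GST-fused human transcription factors were expressed in yeast, captured on glutathione beads, barcoded with DNA and pooled with that sample. Pools met 200 nmole of a 16-mer random double-stranded DNA library in Tris/NaCl/DTT/glycerol buffer for 30 min at room temperature before washing, 0.1% formaldehyde crosslinking, proximity ligation (BsaI/T4 ligase, 1 h, 37 °C), PCR and Illumina NextSeq500 sequencing.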
# [2] = target: ETV5 (Homo sapiens, UniProt P41161 1-510); details: protein: recombinant; tags: N-terminal GST; dsDNA, one strand shown
# ETV5, sequence (P41161 whole entry): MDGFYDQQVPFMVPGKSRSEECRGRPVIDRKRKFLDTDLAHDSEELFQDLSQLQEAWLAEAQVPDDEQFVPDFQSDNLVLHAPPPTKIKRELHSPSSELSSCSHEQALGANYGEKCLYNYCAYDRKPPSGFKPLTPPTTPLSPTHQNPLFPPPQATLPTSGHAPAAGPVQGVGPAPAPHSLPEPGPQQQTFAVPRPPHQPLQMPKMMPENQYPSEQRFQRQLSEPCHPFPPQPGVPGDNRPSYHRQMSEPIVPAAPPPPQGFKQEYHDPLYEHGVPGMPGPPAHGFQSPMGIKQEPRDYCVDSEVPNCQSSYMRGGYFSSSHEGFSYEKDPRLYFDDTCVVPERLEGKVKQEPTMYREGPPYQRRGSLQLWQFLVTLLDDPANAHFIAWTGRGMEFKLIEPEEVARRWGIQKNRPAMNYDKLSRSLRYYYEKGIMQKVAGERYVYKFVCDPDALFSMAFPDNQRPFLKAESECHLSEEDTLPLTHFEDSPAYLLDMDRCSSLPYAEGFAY
# How it was run: as §1
# [3] = target: HSF1 (Homo sapiens, UniProt Q00613 1-529); details: protein: recombinant; tags: N-terminal GST; chain copies: 3; dsDNA, one strand shown
# HSF1, sequence (Q00613 whole entry): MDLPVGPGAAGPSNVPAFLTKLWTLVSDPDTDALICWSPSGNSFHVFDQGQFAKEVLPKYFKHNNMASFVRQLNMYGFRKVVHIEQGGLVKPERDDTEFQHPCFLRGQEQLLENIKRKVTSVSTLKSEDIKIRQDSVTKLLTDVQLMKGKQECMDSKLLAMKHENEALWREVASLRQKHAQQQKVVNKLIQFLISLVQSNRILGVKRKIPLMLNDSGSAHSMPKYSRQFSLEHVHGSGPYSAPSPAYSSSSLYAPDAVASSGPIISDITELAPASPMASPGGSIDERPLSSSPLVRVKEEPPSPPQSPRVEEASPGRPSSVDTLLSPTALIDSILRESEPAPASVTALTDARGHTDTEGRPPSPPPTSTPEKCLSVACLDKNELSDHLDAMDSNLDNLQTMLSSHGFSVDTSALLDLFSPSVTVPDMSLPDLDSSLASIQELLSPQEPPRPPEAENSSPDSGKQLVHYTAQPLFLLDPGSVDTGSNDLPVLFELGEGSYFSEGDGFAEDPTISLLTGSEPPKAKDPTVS
# How it was run: as §1
# [4] = target: T2, SPIC (Homo sapiens, UniProt Q8N5J4 1-248); details: protein: recombinant; tags: N-terminal GST; dsDNA, one strand shown
# T2 sequence: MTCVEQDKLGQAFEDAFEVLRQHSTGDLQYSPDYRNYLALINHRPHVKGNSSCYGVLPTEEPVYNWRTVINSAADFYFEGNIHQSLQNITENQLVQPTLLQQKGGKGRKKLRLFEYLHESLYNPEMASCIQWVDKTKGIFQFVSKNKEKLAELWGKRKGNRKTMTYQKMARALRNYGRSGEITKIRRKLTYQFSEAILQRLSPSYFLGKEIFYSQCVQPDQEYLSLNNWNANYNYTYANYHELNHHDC
# How it was run: as §1
# [5] = target: ELF4 (Homo sapiens, UniProt Q99607 1-663); details: protein: recombinant; tags: N-terminal GST; dsDNA, one strand shown
# ELF4, sequence (Q99607 whole entry): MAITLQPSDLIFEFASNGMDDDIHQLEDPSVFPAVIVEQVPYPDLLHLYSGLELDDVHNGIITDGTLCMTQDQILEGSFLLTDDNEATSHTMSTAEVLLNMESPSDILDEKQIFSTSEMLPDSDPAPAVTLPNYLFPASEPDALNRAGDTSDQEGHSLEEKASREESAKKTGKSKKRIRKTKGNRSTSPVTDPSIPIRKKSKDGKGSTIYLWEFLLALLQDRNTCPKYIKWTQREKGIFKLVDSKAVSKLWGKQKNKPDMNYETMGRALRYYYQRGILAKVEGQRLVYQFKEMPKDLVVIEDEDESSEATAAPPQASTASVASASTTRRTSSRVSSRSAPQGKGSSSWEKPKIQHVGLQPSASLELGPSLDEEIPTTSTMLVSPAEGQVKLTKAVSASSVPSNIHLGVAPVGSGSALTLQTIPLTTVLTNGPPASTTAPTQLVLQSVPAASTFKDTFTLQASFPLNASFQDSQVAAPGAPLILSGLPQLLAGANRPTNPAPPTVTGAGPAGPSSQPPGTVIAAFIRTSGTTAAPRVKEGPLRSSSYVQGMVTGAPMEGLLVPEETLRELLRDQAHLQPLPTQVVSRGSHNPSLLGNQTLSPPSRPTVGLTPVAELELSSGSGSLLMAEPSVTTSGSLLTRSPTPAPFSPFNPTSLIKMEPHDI
# How it was run: as §1
# [6] = target: T3, ELK4 (Homo sapiens, UniProt P28324-2 1-405); details: protein: recombinant; tags: N-terminal GST; dsDNA, one strand shown
# T3 sequence: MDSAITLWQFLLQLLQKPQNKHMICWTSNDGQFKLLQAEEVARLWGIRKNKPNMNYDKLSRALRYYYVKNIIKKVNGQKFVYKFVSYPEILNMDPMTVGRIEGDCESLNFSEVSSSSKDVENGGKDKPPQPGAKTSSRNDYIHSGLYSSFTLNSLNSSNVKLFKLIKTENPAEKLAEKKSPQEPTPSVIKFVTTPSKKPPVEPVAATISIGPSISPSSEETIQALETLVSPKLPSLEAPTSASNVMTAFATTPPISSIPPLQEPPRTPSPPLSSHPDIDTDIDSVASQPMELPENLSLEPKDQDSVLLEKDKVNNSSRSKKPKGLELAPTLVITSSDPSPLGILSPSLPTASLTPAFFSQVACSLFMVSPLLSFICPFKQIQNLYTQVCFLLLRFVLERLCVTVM
# How it was run: as §1
# [7] = target: T4, ETV2 (Homo sapiens, UniProt O00321 1-342); details: protein: recombinant; tags: N-terminal GST; dsDNA, one strand shown
# T4 sequence: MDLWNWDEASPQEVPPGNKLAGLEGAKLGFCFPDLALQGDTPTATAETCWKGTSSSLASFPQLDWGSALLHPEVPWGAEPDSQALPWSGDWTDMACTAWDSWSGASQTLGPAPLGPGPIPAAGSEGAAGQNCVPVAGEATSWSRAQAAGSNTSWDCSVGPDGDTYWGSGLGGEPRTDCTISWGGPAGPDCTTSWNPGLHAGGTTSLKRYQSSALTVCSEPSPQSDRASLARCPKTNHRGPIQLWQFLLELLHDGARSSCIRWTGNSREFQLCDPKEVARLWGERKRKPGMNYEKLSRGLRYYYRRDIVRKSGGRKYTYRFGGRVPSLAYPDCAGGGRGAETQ
# How it was run: as §1
# [8] = target: T5, ELF3 (Homo sapiens, UniProt P78545 1-371); details: protein: recombinant; tags: N-terminal GST; dsDNA, one strand shown
# T5 sequence: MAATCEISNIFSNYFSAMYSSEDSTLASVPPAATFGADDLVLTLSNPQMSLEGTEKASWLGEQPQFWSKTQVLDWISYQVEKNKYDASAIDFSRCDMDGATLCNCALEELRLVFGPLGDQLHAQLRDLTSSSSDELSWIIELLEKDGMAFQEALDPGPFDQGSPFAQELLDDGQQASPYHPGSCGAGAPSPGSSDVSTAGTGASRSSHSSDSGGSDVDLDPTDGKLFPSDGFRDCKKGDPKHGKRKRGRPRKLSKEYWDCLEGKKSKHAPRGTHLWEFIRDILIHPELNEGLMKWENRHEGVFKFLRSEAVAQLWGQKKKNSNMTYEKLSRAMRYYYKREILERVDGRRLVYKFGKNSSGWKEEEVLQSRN
# How it was run: as §1
# [9] = target: CRX (Homo sapiens, UniProt O43186 1-299); details: protein: recombinant; tags: N-terminal GST; dsDNA, one strand shown
# CRX, sequence (O43186 whole entry): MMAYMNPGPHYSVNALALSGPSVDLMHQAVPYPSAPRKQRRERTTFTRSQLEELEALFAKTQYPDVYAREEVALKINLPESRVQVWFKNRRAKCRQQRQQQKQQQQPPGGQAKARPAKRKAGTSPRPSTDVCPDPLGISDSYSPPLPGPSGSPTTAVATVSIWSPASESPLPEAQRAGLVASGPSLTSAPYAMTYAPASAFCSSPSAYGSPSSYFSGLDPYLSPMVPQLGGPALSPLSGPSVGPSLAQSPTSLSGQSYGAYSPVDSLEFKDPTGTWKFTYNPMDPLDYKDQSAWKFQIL
# How it was run: as §1
# [10] = target: ETV1 (Homo sapiens, UniProt P50549 1-477); details: protein: recombinant; tags: N-terminal GST; dsDNA, one strand shown
# ETV1, sequence (P50549 whole entry): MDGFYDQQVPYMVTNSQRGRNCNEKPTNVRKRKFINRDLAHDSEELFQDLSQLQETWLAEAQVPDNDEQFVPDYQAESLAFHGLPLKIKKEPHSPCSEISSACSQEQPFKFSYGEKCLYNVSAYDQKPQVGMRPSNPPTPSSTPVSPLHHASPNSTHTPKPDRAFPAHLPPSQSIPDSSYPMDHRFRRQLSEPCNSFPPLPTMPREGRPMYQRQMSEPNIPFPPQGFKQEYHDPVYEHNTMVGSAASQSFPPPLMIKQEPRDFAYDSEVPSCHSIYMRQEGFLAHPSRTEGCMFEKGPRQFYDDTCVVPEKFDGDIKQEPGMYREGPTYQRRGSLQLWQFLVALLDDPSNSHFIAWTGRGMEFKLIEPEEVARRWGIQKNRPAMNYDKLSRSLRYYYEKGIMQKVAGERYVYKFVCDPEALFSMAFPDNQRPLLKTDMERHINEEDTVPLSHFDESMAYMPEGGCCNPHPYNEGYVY
# How it was run: as §1
sequence,measurement,setting,value
TTATAC,binding signal,[1],"1.35 fold enrichment (6-mer frequency, TF over GST control)"
same,binding signal,[2],"1.29 fold enrichment (6-mer frequency, TF over GST control)"
same,binding signal,[3],"1.79 fold enrichment (6-mer frequency, TF over GST control)"
same,binding signal,[4],"1.42 fold enrichment (6-mer frequency, TF over GST control)"
same,binding signal,[5],"1.49 fold enrichment (6-mer frequency, TF over GST control)"
same,binding signal,[6],"1.38 fold enrichment (6-mer frequency, TF over GST control)"
same,binding signal,[7],"1.38 fold enrichment (6-mer frequency, TF over GST control)"
same,binding signal,[8],"1.43 fold enrichment (6-mer frequency, TF over GST control)"
same,binding signal,[9],"2.54 fold enrichment (6-mer frequency, TF over GST control)"
same,binding signal,[10],"1.5 fold enrichment (6-mer frequency, TF over GST control)"

# Reference: PMC7862700, “An all-to-all approach to the identification of sequence-specific readers for epigenetic DNA modifications on cytosine”
